Results: PubChem BioAssay (EPA / NIEHS)
The source made the active and inactive calls. The calls were made as follows: active = hit-call score of the fitted dose curve at least 0.9, where 1 is the maximum; inactive = score below 0.9.

Tests used:
[1] = ATG_CRE_CIS: Attagene CIS-FACTORIAL HepG2 Assay for human cAMP Responsive Element (CRE) binding protein 3 (AID 2282926); conditions: HepG2 CRE cis-reporter, Attagene multiplexed mRNA; actives raise or lower the signal
Procedure, shortened: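 Liver-derived HepG2, transfected with a CRE-containing reporter panel, exposed 24 h; transcript levels sized and quantified by capillary electrophoresis of labelled amplicons; signal changes either way referenced to vehicle.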

[2] = ATG_CMV_CIS: Attagene CIS-FACTORIAL HepG2 Assay for human CMV (Internal Marker) (AID 2282928); conditions: HepG2 CMV promoter reporter, transcription factor profiling; actives raise or lower the signal;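 also: endpoint acts as a background internal control marker rather than a target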
Procedure, shortened: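 24 h chemical treatment, HepG2 with transient multi-reporter transfection; RNA → oligo(dT) RT → PCR → 6-FAM extension → HpaI digest → CE fluorescence. Bidirectional fit, DMSO negative control.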

[3] = ATG_DR4_LXR_CIS: Attagene CIS-FACTORIAL HepG2 Assay for human Liver X Receptor (LXR), DR4 submotif (AID 2282929); conditions: HepG2 Attagene DR4 cis-reporter, mRNA transcription; actives raise or lower the signal
Procedure, shortened: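 HepG2 cells transiently transfected with cis-promoter-driven multiplexed reporter units (DR4 element) were dosed for 24 h. Reporter mRNA was quantified by RT-PCR, fluorescent primer extension, HpaI digestion and capillary electrophoresis; bidirectional fitting versus DMSO baseline.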

[4] = target: Aryl hydrocarbon receptor (Homo sapiens) (UniProt P35869); assay: ATG_Ahr_CIS: Attagene CIS-FACTORIAL HepG2 Assay for human Aryl Hydrocarbon Receptor (Ahr) (AID 2282930); conditions: HepG2 AhR cis-factorial reporter transcription; actives raise or lower the signal
Procedure, shortened: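 Values derive from bidirectional fitting against DMSO negative control. Underlying signal: cis-element reporter mRNA in transiently transfected HepG2, harvested 24 h post-dose and measured by RT-PCR plus capillary electrophoresis.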

[5] = ATG_AP_1_CIS: Attagene CIS-FACTORIAL HepG2 Assay for human Activator Protein 1 (AP-1) (AID 2282931); conditions: HepG2 Attagene cis-factorial AP-1 reporter mRNA; actives raise or lower the signal
Procedure, shortened: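 HepG2 cells transiently transfected with cis-element-driven multiplex reporter units; 24 h compound exposure. Reporter mRNA quantified by RT-PCR, FAM-labelled fragments resolved by capillary electrophoresis; bidirectional fit versus DMSO baseline.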

[6] = ATG_AP_2_CIS: Attagene CIS-FACTORIAL HepG2 Assay for human Activator Protein 2 (AP-2) (AID 2282932); conditions: HepG2 AP-2 cis-reporter, Attagene transcription factor profiling; actives raise or lower the signal
Procedure, shortened: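 Assay in transfected HepG2 with promoter-regulated reporters, 24 h incubation after dosing. Signal is reporter mRNA fluorescence (RT-PCR, capillary electrophoresis), analysed for both increases and decreases relative to DMSO controls.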

[7] = ATG_BRE_CIS: Attagene CIS-FACTORIAL HepG2 Assay for human Bone Morphogenetic Protein (BMP) Response Element (BRE) (AID 2282933); conditions: HepG2 BMP response element reporter, Attagene transcription factor profiling; actives raise or lower the signal
Procedure, shortened: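 Fluorescence-labelled reporter cDNA fragments, separated by capillary electrophoresis, gave the signal for this component of a 52-readout multiplex. HepG2 cells were transfected, exposed to chemicals for 24 h, and compared with DMSO using bidirectional fitting.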

[8] = target: Transcription factor E2F1 (Homo sapiens) (UniProt Q01094); assay: ATG_E2F_CIS: Attagene CIS-FACTORIAL HepG2 Assay for human E2F Transcription Factor 1 (AID 2282935); conditions: HepG2 Attagene cis-reporter, E2F reporter RNA transcripts; actives raise or lower the signal
Procedure, shortened: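 In this cis-factorial format, endogenous factor activity drives transfected reporters in HepG2; transcripts collected at 24 h are quantified by fluorescence after RT-PCR and capillary separation.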

[9] = ATG_E_Box_CIS: Attagene CIS-FACTORIAL HepG2 Assay for human Enhancer Box (E-box) (AID 2282936); conditions: HepG2 E-box cis-reporter transcription, actives raise or lower the signal
Procedure, shortened: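 Measured 24 h post-dosing in HepG2 cells transfected with multiple cis-regulated reporter units, signal being reporter mRNA induction detected by fluorescent RT-PCR with capillary electrophoresis; gain or loss fitted against DMSO.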

[10] = ATG_M_61_CIS: Attagene CIS-FACTORIAL HepG2 Assay for M61 Transcription Factor (Internal Marker) (AID 2282937); conditions: HepG2 Attagene CIS-FACTORIAL M61 internal marker reporter; actives raise or lower the signal
Procedure, shortened: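 HepG2 cells transiently transfected with cis-element-driven multiple reporter transcription units, dosed for 24 h. Reporter mRNA measured by RT-PCR, 6-FAM primer-extension labelling, HpaI digestion and capillary electrophoresis; bidirectional fit versus DMSO baseline.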

[11] = ATG_EGR_CIS: Attagene CIS-FACTORIAL HepG2 Assay for human Early Growth Response 1 (EGR1) (AID 2282938); conditions: HepG2 Attagene CIS-FACTORIAL EGR reporter mRNA; actives raise or lower the signal
Procedure, shortened: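 HepG2 cells transiently transfected with cis-promoter-driven multiplexed reporter transcription units; reporter mRNA measured 24 h after compound dosing by RT-PCR, 6-FAM primer extension, HpaI digestion and capillary electrophoresis. Bidirectional fit versus DMSO baseline.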

[12] = ATG_M_19_CIS: Attagene CIS-FACTORIAL HepG2 Assay for M19 Transcription Factor (Internal Marker) (AID 2282939); conditions: HepG2 Attagene CIS-FACTORIAL M19 internal marker reporter; actives raise or lower the signal
Procedure, shortened: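 HepG2, MRTU transient transfection, 24 h dosing. Total RNA → RT-PCR → 6-FAM primer extension → HpaI digest → CE fluorescence. Bidirectional curve fit, DMSO negative control.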

[13] = ATG_Ets_CIS: Attagene CIS-FACTORIAL HepG2 Assay for human Erythroblast Transformation Specific (ETS) (AID 2282941); conditions: HepG2 ETS cis-reporter transcription, actives raise or lower the signal
Procedure, shortened: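 Cis-regulated reporter mRNA induction in HepG2 (transient transfection), 24 h exposure, RT-PCR plus capillary electrophoresis detection; DMSO serves as negative control and baseline.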

[14] = target: Hepatocyte nuclear factor 3-beta (Homo sapiens) (UniProt Q9Y261); assay: ATG_FoxA2_CIS: Attagene CIS-FACTORIAL HepG2 Assay for human Forkhead box A2 (FOXA2) (AID 2282942); conditions: HepG2 cis-reporter transcription factor activity, 24 h; actives raise or lower the signal
Procedure, shortened: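 HepG2 cells transiently transfected with multiple cis-regulated reporter transcription units, dosed for 24 h. Reporter mRNA measured by RT-PCR, 6-FAM labelling, HpaI digestion and capillary electrophoresis; bidirectional fitting against DMSO baseline.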

[15] = ATG_FoxO_CIS: Attagene CIS-FACTORIAL HepG2 Assay for human Forkhead box O (FoxO) (AID 2282943); conditions: HepG2 Attagene cis-reporter, FoxO element, mRNA; actives raise or lower the signal
Procedure, shortened: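 Values reflect reporter mRNA induction or loss in HepG2 cells 24 h post-dosing, fitted bidirectionally with DMSO as negative control and baseline. Detection used RT-PCR and fluorescence capillary electrophoresis.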

[16] = ATG_GLI_CIS: Attagene CIS-FACTORIAL HepG2 Assay for human Zinc Finger Protein GLI1 (AID 2282945); conditions: HepG2, Attagene cis-factorial reporter mRNA, GLI element; actives raise or lower the signal
Procedure, shortened: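 HepG2 cells transiently transfected with cis-promoter multiplexed reporter units report endogenous transcription factor activity. After 24 h chemical exposure, reporter mRNA was quantified by RT-PCR, 6-FAM labelling, HpaI digestion and capillary electrophoresis, with bidirectional fitting against DMSO.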

[17] = ATG_ERE_CIS: Attagene CIS-FACTORIAL HepG2 Assay for Estrogen Response Element (ERE) (AID 2282940); conditions: HepG2 ERE cis-reporter, Attagene RNA transcript; actives raise or lower the signal
Procedure, shortened: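 After a 24 h chemical treatment, RNA from reporter-transfected HepG2 cells is reverse-transcribed, PCR-amplified and fluorescently labelled. Fragments separated by capillary electrophoresis give reporter signal; DMSO serves as negative control.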

[18] = ATG_GATA_CIS: Attagene CIS-FACTORIAL HepG2 Assay for human GATA Binding Protein (AID 2282944); conditions: HepG2 GATA cis-element reporter, Attagene multiplex mRNA; actives raise or lower the signal
Procedure, shortened: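 Cells: HepG2, transiently transfected with cis-regulated reporter transcription units. Exposure: 24 h. Detection: RT-PCR plus capillary electrophoresis of FAM-labeled fragments. Analysis: bidirectional, DMSO as baseline.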

[19] = target: Retinoic acid receptor alpha (Homo sapiens) (UniProt P10276); assay: ATG_DR5_RAR_CIS: Attagene CIS-FACTORIAL HepG2 Assay for human Retinoic Acid Receptor Alpha (RARE), DR5 submotif (AID 2282934); conditions: HepG2 Attagene cis-factorial RARE DR5 reporter, mRNA; actives raise or lower the signal
Procedure, shortened: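 Endpoint fitted in both directions relative to DMSO as negative control. It reflects DR5 cis-element reporter mRNA induction in transiently transfected HepG2 cells, measured 24 h after dosing through RT-PCR and fluorescent capillary electrophoresis.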

Measured: AC50

Hepatocyte nuclear factor 3-beta (Homo sapiens), sequence (Q9Y261 whole entry, looked up): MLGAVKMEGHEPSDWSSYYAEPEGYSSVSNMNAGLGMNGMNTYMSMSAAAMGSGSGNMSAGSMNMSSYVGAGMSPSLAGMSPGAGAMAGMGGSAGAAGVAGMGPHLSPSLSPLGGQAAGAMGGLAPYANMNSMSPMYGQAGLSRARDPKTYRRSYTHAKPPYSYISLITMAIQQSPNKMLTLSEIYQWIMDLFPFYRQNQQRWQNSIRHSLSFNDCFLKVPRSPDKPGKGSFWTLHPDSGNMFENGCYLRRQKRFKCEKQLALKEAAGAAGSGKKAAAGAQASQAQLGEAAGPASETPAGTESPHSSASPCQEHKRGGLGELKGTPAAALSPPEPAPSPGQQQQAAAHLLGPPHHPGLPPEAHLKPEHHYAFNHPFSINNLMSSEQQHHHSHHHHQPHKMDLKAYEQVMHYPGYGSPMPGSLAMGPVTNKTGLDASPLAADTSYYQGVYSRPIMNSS
Aryl hydrocarbon receptor (Homo sapiens), sequence (P35869 whole entry, looked up): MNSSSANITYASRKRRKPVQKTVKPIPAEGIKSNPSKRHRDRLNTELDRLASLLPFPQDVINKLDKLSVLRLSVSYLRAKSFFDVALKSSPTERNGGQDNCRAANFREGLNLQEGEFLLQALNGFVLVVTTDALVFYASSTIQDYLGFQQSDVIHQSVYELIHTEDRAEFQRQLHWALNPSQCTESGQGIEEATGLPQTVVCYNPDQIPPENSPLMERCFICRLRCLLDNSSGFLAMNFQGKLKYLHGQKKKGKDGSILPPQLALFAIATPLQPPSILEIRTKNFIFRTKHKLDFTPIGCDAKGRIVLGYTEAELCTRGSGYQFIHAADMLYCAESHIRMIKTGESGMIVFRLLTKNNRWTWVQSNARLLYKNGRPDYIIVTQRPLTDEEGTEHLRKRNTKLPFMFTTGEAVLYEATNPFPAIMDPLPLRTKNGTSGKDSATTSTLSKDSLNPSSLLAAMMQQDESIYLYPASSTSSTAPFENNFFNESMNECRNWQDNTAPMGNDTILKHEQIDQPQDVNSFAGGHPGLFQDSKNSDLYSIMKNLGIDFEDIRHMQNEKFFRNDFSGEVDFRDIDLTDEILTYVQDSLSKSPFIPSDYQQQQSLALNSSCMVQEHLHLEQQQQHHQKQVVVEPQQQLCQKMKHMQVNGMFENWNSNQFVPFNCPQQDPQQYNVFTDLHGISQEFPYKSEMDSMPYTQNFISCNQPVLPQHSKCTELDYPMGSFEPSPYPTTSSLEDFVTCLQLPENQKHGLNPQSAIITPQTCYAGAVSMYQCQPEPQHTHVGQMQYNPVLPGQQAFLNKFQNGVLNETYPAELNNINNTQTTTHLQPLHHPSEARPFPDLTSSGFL
Retinoic acid receptor alpha (Homo sapiens), sequence (P10276 whole entry, looked up): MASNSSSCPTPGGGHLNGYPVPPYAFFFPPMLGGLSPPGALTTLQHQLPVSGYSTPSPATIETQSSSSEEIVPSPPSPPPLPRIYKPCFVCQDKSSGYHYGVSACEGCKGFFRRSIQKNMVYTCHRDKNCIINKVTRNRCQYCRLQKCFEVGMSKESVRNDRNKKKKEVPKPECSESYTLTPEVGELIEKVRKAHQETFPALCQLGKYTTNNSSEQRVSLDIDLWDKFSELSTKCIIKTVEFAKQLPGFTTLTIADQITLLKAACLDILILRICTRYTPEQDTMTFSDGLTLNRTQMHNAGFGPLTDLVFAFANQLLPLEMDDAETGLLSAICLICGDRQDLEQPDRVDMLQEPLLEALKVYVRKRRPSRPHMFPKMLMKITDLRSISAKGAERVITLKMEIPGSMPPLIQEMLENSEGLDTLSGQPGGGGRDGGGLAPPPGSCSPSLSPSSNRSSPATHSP
Transcription factor E2F1 (Homo sapiens), sequence (Q01094 whole entry, looked up): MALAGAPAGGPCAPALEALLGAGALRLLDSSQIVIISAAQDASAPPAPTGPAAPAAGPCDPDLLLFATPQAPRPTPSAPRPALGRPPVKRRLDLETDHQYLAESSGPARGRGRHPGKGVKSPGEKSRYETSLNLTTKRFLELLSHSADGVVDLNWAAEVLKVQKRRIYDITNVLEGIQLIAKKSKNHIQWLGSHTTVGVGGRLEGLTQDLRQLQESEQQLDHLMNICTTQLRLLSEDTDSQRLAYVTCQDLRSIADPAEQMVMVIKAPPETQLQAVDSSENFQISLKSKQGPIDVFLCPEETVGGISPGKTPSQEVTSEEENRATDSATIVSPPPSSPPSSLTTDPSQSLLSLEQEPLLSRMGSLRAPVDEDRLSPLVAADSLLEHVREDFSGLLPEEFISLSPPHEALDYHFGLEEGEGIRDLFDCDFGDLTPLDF

CCCCNC(=O)NS(=O)(=O)c1ccc(C)cc1
not listed: [17] | [18] | [19]
inactive: all other assays above

Cc1ccccc1C=O
active: [4] 53.5 µM
not listed: [14] | [19]
inactive: all other assays above

C=C(C)C(=O)NCCCN(C)C
not listed: [10] | [17] | [19]
inactive: all other assays above

O=S(=O)(O)c1cccc2c(S(=O)(=O)O)cccc12
not listed: [5] | [7] | [10] | [17]
inactive: all other assays above

CN(C)CCCN
not listed: [10] | [19]
inactive: all other assays above

C=CC[N+](C)(C)CC=C
not listed: [9] | [11] | [17]
inactive: all other assays above

O=Cc1ccc(Cl)c([N+](=O)[O-])c1
inactive: [4] | [6] | [8] | [10] | [12] | [17] | [18]
active: [1] 129 µM | [2] 168 µM | [3] 48.4 µM | [5] 25.8 µM | [7] 131 µM | [13] 134 µM | [14] 145 µM | [15] 128 µM | [16] 165 µM

C=C(C)[C@@H]1CC[C@@H](C)C[C@@H]1O
not listed: [17] | [19]
inactive: all other assays above

O=C1C(c2[nH]c3ccc(S(=O)(=O)O)cc3c2O)=Nc2ccc(S(=O)(=O)O)cc21
active: [4] 27.6 µM
not listed: [11] | [17] | [18]
inactive: all other assays above

CCCCC/C=C/C=C/C=O
active: [3] 167 µM
not listed: [13] | [17] | [19]
inactive: all other assays above

C[C@H]1C[C@@H]2[C@H]([C@@H](O)C[C@@]3(C)[C@H]2CC[C@]3(O)C(=O)CO)[C@@]2(C)C=CC(=O)C=C12
not listed: [14] | [17] | [18]
inactive: all other assays above

CC1(C)[C@H](C(=O)OCc2cccc(Oc3ccccc3)c2)[C@@H]1C=C(Cl)Cl
not listed: [8] | [13] | [19]
inactive: all other assays above

O=CCCc1ccccc1
not listed: [17] | [19]
inactive: all other assays above

CC(CCO)CCc1ccccc1 (stereo unspecified)
active: [17] 24.2 µM
not listed: [10] | [19]
inactive: all other assays above

CC(=O)OCc1ccc2c(c1)OCO2
not listed: [8] | [10] | [14] | [17] | [19]
inactive: all other assays above

CN(CCOc1ccc(CC2SC(=O)NC2=O)cc1)c1ccccn1 (stereo unspecified)
active: [17] 0.0823 µM
not listed: [3] | [18] | [19]
inactive: all other assays above

c1cc(C(c2ccc(OCC3CO3)cc2)c2ccc(OCC3CO3)cc2)ccc1OCC1CO1 (stereo unspecified)
active: [1] 25.2 µM | [2] 26.3 µM | [3] 53.2 µM | [5] 19.8 µM | [6] 8.7 µM | [9] 100 µM | [11] 8.73 µM | [12] 175 µM | [14] 185 µM | [15] 167 µM | [18] 180 µM
inactive: [4] | [7] | [8] | [10] | [17] | [13] | [16]
